The values below come from the supplement of paper PMC6555819.

Experiment in all cases: PBM binding z-score (relative to random genomic background probes); higher = stronger binding; sequences stand for … in GC…GCGATTGACAGCGTAGAATGAAGG
Test [1] has as its system FXR:RXRa (NR concentration 270 nM, RXRa partner concentration 90 nM). In short, it runs like this:
(§1)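 Binding buffer was PBS pH 7.4 with 2% milk, 0.02% Triton X-100, 1 mM DTT, 0.2 mg/mL BSA and 0.4 mg/ml salmon testes DNA. In it, ligand-free nuclear receptor dimers were incubated 1 h on custom Agilent 4×180K protein-binding microarrays carrying double-stranded probes. Antibodies against each partner (one per run) detected binding, and z-scores were calculated against random background probes after regression normalization of scanned fluorescence.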

The subject of test [2] is LXRa:RXRa (NR concentration 270 nM, RXRa partner concentration 90 nM). In short, it runs like this: as §1
Test [3] concerns LXRa homodimer (NR concentration 270 nM). In short, it runs like this:
as §1

The subject of test [4] is LXRb:RXRa (NR concentration 270 nM, RXRa partner concentration 90 nM). In short, it runs like this:
as §1

For test [5], the system named is LXRb homodimer (NR concentration 270 nM). A digest of the protocol:
as §1

Test [6] deals with PPARa:RXRa (NR concentration 270 nM, RXRa partner concentration 90 nM). In short, it runs like this: as §1
The test system of test [7] is PPARg:RXRa (NR concentration 180 nM, RXRa partner concentration 90 nM). A digest of the protocol: as §1
Test [8] relates to PPARg:RXRa 270nM:90nM, anti-RXR (NR concentration 270 nM, RXRa partner concentration 90 nM). A digest of the protocol:
as §1

The test system of test [9] is PPARg:RXRa 30nM:10nM, anti-RXR (NR concentration 30 nM, RXRa partner concentration 10 nM). In short, it runs like this:
as §1

Test [10] deals with PPARg:RXRa 90nM:30nM, anti-RXR (NR concentration 90 nM, RXRa partner concentration 30 nM). In short, it runs like this: as §1
Test [11] concerns PPARg:RXRa DBDmut IVT, anti-RXR (DBD mutation: RXRa K156A/R161A, NR concentration 270 nM, RXRa partner concentration 90 nM). A digest of the protocol:
as §1

In test [12] the test system is PPARg:RXRa IVT, anti-PPARg (NR concentration 270 nM, RXRa partner concentration 90 nM). In short, it runs like this: as §1
Test [13] concerns PPARg DBDmut:RXRa IVT, anti-PPARg (DBD mutation: PPARg1 K132A/R137A, NR concentration 270 nM, RXRa partner concentration 90 nM). A digest of the protocol: as §1
Test [14] concerns PPARg DBDmut IVT, anti-PPARg (DBD mutation: PPARg1 K132A/R137A, NR concentration 270 nM). A digest of the protocol:
as §1

Test [15] deals with PPARg homodimer (NR concentration 180 nM). In short, it runs like this:
as §1

For test [16], the system named is PXR:RXRa (NR concentration 270 nM, RXRa partner concentration 90 nM). In short, it runs like this: as §1
The subject of test [17] is PXR homodimer (NR concentration 270 nM). In short, it runs like this:
as §1

Test [18] has as its system RARa:RXR (NR concentration 270 nM, RXRa partner concentration 90 nM). A digest of the protocol: as §1
The test system of test [19] is RARa homodimer (NR concentration 270 nM). A digest of the protocol: as §1
In test [20] the test system is RARb:RXRa (NR concentration 270 nM, RXRa partner concentration 90 nM). In short, it runs like this:
as §1

With ATACCAAGGTGATCGAGAGGTCGTTGATACTAAC, the PBM binding z-score in test [1] turned out to be 1.97; in test [2], 1.51; in test [3], 0.71; in [4], 1.37; in [5], 0.0291; in test [6] it was 1.72. Also, the PBM binding z-score was found to be 0.979 in [7]; 1 in test [8]; 0.238 in test [9]; 0.545 in [10]; 0.406 in [11]; 1.39 in [12]. Also, the PBM binding z-score in [13] was 0.441; in test [14], 0.884; in test [15], 1.08; in [16] it was 2.91; in test [17], 1.12; in [18], 2.04. Moreover, the figures for the PBM binding z-score in test [19] and in [20] were 0.692 and 1.56, respectively.

For CCAGACAGGTGAAAGGTAACGCAGTCTGGTACGC, the PBM binding z-score was 0.748 in [1]; 0.83 in test [2]; -0.423 in test [3]; 0.898 in [4]; -0.326 in [5]; 3.57 in test [6]. Moreover, the PBM binding z-score in test [7] was 5.87; in [8] it was 6.19; in test [9] it was 4.19; in test [10], 6.4; in test [11], 2.46; in [12], 3.24. For the same sequence, the PBM binding z-score in test [13] was -0.31; in [14], 0.017; in test [15], 1.67; in test [16], 0.869; in test [17] it was -0.124; in [18], 2.01. Moreover, the results for the PBM binding z-score in test [19] and in test [20] were 0.457 and 1.47, respectively.

Take ATCGAAAGGTCGGGAGGTGAGTATACAGAAAGGC: the PBM binding z-score in [1] came out at 2.88; in [2], 2.4; in [3] it was 0.589; in [4], 2.36; in test [5], 0.968; in test [6], 3.64. Moreover, the PBM binding z-score in [7] was 2.22; in [8], 2.42; in test [9] it was 0.864; in [10] it was 1.44; in test [11], 0.224; in test [12], 1.47. Moreover, the PBM binding z-score in test [13] amounted to 2.2; in test [14], 1.16; in [15], 1.74; in test [16], 2.12; in test [17], 0.567; in test [18] it was 2.81. Besides, the PBM binding z-score worked out at 1.38 in test [19] and 3.48 in test [20].

For GCGACTGGGGGAAAGCAGGTTACCATAAGGTTGG, the PBM binding z-score in test [1] was 0.271; in test [2] it was 0.375; in test [3], -0.178; in [4], 1.5; in [5], 2.74; in test [6], 1.75. For the same sequence, the PBM binding z-score in test [7] turned out to be 0.956; in test [8] it was 1.47; in test [9], 0.539; in test [10] it was 1.33; in test [11] it was 2.14; in [12], 3.37. Further, the PBM binding z-score stood at 1.81 in test [13]; 2.84 in test [14]; 0.279 in [15]; 0.944 in test [16]; 0.0746 in [17]; 1.14 in test [18]. Also, the PBM binding z-score in [19] was -0.282; in test [20], 0.616.

In the case of CCTCGGAGGACGGAAGGTCAGAGCTGTCCGCTTT, the PBM binding z-score is 1.07 in test [1]; 1.43 in [2]; -0.129 in test [3]; 0.901 in [4]; -1.26 in [5]; 1.57 in test [6]. Besides, the PBM binding z-score in test [7] is -0.636; in [8], 0.361; in test [9], -0.964; in [10], -0.314; in test [11], -0.591; in test [12], -0.453. Moreover, the PBM binding z-score was -1.93 in [13]; -2.58 in test [14]; 1.18 in test [15]; 1.33 in test [16]; 0.186 in test [17]; 1.76 in test [18]. The PBM binding z-score in [19] was -0.121; in [20], 2.6.

As for GCTTACGCGTCAAAGGTTATAGCATGAATAGAAT, the PBM binding z-score is 1.21 in test [1]; 1.97 in [2]; -0.0765 in test [3]; 2.18 in test [4]; -0.553 in [5]; 3.38 in test [6]. The PBM binding z-score is 3.1 in [7]; 3.84 in test [8]; 2.28 in test [9]; 4.07 in [10]; -0.0505 in [11]; 0.407 in [12]. Also, the PBM binding z-score was -0.0262 in [13]; 0.00309 in test [14]; 1.46 in test [15]; 2.22 in test [16]; -0.288 in [17]; 3.3 in test [18]. Moreover, the PBM binding z-score in test [19] was -0.0243; in test [20], 1.22.

On to CCAGACAGGTGAGAAGGTAATTCAGCCTCGATTA, for which the PBM binding z-score in test [1] was -0.0604; in test [2] it was -0.00281; in [3], 0.0932; in test [4], 0.0559; in test [5], -0.31; in test [6], 0.475. Besides, the PBM binding z-score in test [7] is 0.379; in [8], 0.635; in test [9] it was -0.0755; in [10] it was 0.116; in test [11], 1.14; in test [12], 0.682. Also, the PBM binding z-score is -0.0729 in test [13]; -0.734 in test [14]; 0.321 in test [15]; -0.0378 in test [16]; 0.107 in [17]; 0.349 in test [18]. Moreover, the figures for the PBM binding z-score in test [19] and in test [20] were 0.94 and 0.555, respectively.
